Measured values reported in the supplement of paper PMC10849652.
The full data set covers some 8,800 targets. This sample favours those with a hit. About 0.5% of all pairs of compound and target were hits.

What was measured:
Assay in all cases: log2 fold change, soluble protein after heating vs DMSO (PISA); higher = thermal stabilisation; K562 lysate, 10 uM; active = over 0.2 and 3.5 SD of the protein, either way, in both replicates (recomputed)
lapatinib = compound: CS(=O)(=O)CCNCc1ccc(-c2ccc3ncnc(Nc4ccc(OCc5cccc(F)c5)c(Cl)c4)c3c2)o1 [lapatinib]
Summary of the method: (§1)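 Log-two fold change in thermal stability relative to solvent controls is reported from duplicates. For each sample, crude K562 extract from dounce-homogenised pellets in PBS pH 7.4 with 1 mM MgCl2, at 1 mg/mL protein, was treated with 10 μM compound for 30 min. Aliquots heated for 3 min across 48°C-58°C were pooled, brought to 0.5% NP-40 at 4°C and cleared at 21,000xg for 90 min. The supernatant was quantified by TMTpro 16plex LC-MS/MS with channel sums equalised.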

pictilisib = compound: CS(=O)(=O)N1CCN(Cc2cc3nc(-c4cccc5[nH]ncc45)nc(N4CCOCC4)c3s2)CC1 [pictilisib]
Summary of the method: as §1

crizotinib = compound: C[C@@H](Oc1cc(-c2cnn(C3CCNCC3)c2)cnc1N)c1c(Cl)ccc(F)c1Cl [crizotinib]
Summary of the method: as §1

[1] = compound: C[C@H](C1=CC=C(C=C1)C(=O)NC2=C3C=CNC3=NC=C2)N
Summary of the method: as §1

duvelisib = compound: C[C@H](Nc1ncnc2nc[nH]c12)c1cc2cccc(Cl)c2c(=O)n1-c1ccccc1 [duvelisib]
Summary of the method: as §1

gandotinib = compound: Cc1cc(Nc2cc(CN3CCOCC3)c3nc(C)c(Cc4ccc(Cl)cc4F)n3n2)n[nH]1 [gandotinib]
Summary of the method: as §1

tozasertib = compound: Cc1cc(Nc2cc(N3CCN(C)CC3)nc(Sc3ccc(NC(=O)C4CC4)cc3)n2)n[nH]1 [tozasertib]
Summary of the method: as §1

doramapimod = compound: Cc1ccc(-n2nc(C(C)(C)C)cc2NC(=O)Nc2ccc(OCCN3CCOCC3)c3ccccc23)cc1 [doramapimod]
Summary of the method: as §1

bafetinib = compound: Cc1ccc(NC(=O)c2ccc(CN3CC[C@H](N(C)C)C3)c(C(F)(F)F)c2)cc1Nc1nccc(-c2cncnc2)n1 [bafetinib]
Summary of the method: as §1

[2] = compound: Cc1cccc(CC(=O)N2CCc3c2ccc(-c2cn(C)c4ncnc(N)c24)c3F)n1
Summary of the method: as §1

nilotinib = compound: Cc1cn(-c2cc(NC(=O)c3ccc(C)c(Nc4nccc(-c5cccnc5)n4)c3)cc(C(F)(F)F)c2)cn1 [nilotinib]
Summary of the method: as §1

[3] = compound: Cc1nc(Nc2n[nH]c3c2CN(C(=O)N[C@H](CN(C)C)c2ccccc2)C3(C)C)c2sccc2n1
Summary of the method: as §1

dasatinib = compound: Cc1nc(Nc2ncc(C(=O)Nc3c(C)cccc3Cl)s2)cc(N2CCN(CCO)CC2)n1 [dasatinib]
Summary of the method: as §1

[4] = compound: Cc1ncc(-c2ccnc(Nc3ccc(S(C)(=O)=O)cc3)n2)n1C(C)C
Summary of the method: as §1

[5] = compound: Cn1cc(-c2ccc3c(c2)CCN3C(=O)Cc2cccc(C(F)(F)F)c2)c2c(N)ncnc21
Summary of the method: as §1

quisinostat = compound: Cn1cc(CNCC2CCN(c3ncc(C(=O)NO)cn3)CC2)c2ccccc21 [quisinostat]
Summary of the method: as §1

tipifarnib = compound: Cn1cncc1[C@@](N)(c1ccc(Cl)cc1)c1ccc2c(c1)c(-c1cccc(Cl)c1)cc(=O)n2C [tipifarnib]
Summary of the method: as §1

[6] = compound: NC(=O)Nc1cc(-c2cccc(F)c2)sc1C(=O)N[C@H]1CCCNC1
Summary of the method: as §1

[7] = compound: NC(=O)c1cnc(N[C@@H]2CCCC[C@@H]2N)nc1Nc1cccc(-n2nccn2)c1
Summary of the method: as §1

[8] = compound: NC1(c2ccc(-c3nc4ccn5c(=O)[nH]nc5c4cc3-c3ccccc3)cc2)CCC1
Summary of the method: as §1

Measured: log2 fold change

SNCA (UniProt P37840)
active: gandotinib 0.456
inactive: lapatinib 0.137 | pictilisib -0.014 | crizotinib 0.127 | [1] -0.101 | duvelisib -0.005 | tozasertib 0.016 | doramapimod 0.196 | bafetinib 0.098 | [2] 0.073 | nilotinib 0.148 | [3] 0.075 | dasatinib 0.128 | [4] -0.032 | [5] 0.019 | quisinostat -0.031 | tipifarnib 0.159 | [6] -0.112 | [7] -0.049 | [8] 0

STK24 (UniProt B4DR80)
active: [3] 0.298
inactive: lapatinib 0.006 | pictilisib 0 | crizotinib 0.044 | [1] 0.034 | duvelisib -0.016 | gandotinib 0.089 | tozasertib 0.001 | doramapimod -0.054 | bafetinib 0.004 | [2] 0 | nilotinib 0.031 | dasatinib 0.092 | [4] 0.086 | [5] -0.005 | quisinostat -0.019 | tipifarnib 0.007 | [6] 0.187 | [7] 0.023 | [8] -0.005

SMC3 (UniProt Q9UQE7)
inactive: lapatinib 0.007 | pictilisib 0.006 | crizotinib 0.011 | [1] 0.037 | duvelisib -0.01 | gandotinib -0.013 | tozasertib 0.001 | doramapimod -0.007 | bafetinib -0.021 | [2] -0.012 | nilotinib 0 | [3] -0.01 | dasatinib 0.024 | [4] 0.013 | [5] 0.024 | quisinostat 0.023 | tipifarnib 0.002 | [6] 0 | [7] -0.003 | [8] 0.016

SLC27A4 (UniProt Q6P1M0)
Sequence of UniProt Q6P1M0 (Q6P1M0 whole entry, looked up): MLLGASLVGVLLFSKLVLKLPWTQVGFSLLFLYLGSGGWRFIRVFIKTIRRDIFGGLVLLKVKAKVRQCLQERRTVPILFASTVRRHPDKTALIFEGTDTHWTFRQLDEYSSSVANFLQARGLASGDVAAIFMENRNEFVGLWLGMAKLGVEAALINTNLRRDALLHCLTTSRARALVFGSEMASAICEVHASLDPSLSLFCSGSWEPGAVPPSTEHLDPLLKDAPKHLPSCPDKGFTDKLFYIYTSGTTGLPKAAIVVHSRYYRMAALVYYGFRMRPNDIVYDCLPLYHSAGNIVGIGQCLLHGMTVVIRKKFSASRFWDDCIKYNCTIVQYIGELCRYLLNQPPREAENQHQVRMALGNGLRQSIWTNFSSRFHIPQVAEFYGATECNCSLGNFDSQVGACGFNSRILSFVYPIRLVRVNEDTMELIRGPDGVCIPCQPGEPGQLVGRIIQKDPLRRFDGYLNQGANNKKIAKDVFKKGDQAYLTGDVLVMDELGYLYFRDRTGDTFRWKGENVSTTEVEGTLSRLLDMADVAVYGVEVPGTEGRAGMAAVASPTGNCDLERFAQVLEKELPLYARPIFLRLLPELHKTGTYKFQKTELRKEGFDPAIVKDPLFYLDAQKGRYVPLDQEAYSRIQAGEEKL
inactive: lapatinib -0.052 | pictilisib -0.005 | crizotinib -0.049 | [1] -0.04 | duvelisib 0.037 | gandotinib 0.095 | tozasertib -0.045 | doramapimod 0.149 | bafetinib -0.057 | [2] 0.052 | nilotinib -0.061 | [3] 0.002 | dasatinib 0.026 | [4] -0.036 | [5] 0.048 | quisinostat -0.123 | tipifarnib 0.096 | [6] 0.036 | [7] -0.023 | [8] 0.036

SURF2 (UniProt Q15527)
Sequence of UniProt Q15527 (Q15527 whole entry, looked up): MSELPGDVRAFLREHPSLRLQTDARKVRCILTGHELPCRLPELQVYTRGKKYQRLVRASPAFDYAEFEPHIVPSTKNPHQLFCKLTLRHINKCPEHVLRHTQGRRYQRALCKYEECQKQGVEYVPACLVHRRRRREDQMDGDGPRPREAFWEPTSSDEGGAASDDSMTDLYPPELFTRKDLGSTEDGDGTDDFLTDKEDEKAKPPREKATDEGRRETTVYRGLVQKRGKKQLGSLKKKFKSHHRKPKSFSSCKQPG
inactive: lapatinib -0.005 | pictilisib -0.049 | crizotinib -0.031 | [1] -0.008 | duvelisib 0.014 | gandotinib 0.092 | tozasertib -0.061 | doramapimod -0.018 | bafetinib -0.055 | [2] 0.111 | nilotinib -0.192 | [3] -0.052 | dasatinib -0.045 | [4] 0.195 | [5] -0.031 | quisinostat -0.054 | tipifarnib 0.066 | [6] -0.036 | [7] 0.014

SSU72 (UniProt Q9NP77)
Sequence of UniProt Q9NP77 (Q9NP77 whole entry, looked up): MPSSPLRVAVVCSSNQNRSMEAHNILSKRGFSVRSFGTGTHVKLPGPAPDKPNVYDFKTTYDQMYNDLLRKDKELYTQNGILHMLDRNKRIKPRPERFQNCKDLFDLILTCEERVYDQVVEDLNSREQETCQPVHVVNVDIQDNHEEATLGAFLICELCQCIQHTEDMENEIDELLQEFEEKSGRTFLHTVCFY
active: [1] -0.288
inactive: lapatinib -0.02 | pictilisib 0.008 | crizotinib -0.042 | duvelisib -0.004 | gandotinib 0.134 | tozasertib -0.074 | doramapimod 0.057 | bafetinib -0.052 | [2] 0.166 | nilotinib 0.031 | [3] -0.007 | dasatinib -0.008 | [4] -0.028 | [5] 0.037 | quisinostat -0.002 | tipifarnib 0.02 | [6] -0.021 | [7] -0.013 | [8] 0.041

SHCBP1 (UniProt Q8NEM2)
Sequence of UniProt Q8NEM2 (Q8NEM2 whole entry, looked up): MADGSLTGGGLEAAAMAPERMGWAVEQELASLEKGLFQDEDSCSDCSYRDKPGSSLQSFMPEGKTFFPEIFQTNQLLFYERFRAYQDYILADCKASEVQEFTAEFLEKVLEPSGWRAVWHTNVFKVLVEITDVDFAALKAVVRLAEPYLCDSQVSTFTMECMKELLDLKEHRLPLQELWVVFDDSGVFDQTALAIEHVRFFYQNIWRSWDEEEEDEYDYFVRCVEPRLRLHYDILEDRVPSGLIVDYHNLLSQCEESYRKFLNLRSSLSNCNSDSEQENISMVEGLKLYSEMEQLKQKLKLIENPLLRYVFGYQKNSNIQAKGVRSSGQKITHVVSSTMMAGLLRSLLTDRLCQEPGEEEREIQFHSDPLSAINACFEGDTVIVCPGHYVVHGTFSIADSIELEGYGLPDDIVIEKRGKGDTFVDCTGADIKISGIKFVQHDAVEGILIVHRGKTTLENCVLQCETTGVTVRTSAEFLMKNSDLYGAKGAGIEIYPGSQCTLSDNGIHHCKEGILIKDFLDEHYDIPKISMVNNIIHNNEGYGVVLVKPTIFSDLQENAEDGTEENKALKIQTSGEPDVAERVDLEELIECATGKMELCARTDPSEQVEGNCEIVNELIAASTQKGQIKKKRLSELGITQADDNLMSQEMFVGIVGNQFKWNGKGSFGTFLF
inactive: lapatinib 0.061 | pictilisib 0.046 | crizotinib -0.029 | [1] -0.043 | duvelisib 0.028 | gandotinib -0.031 | tozasertib 0.059 | doramapimod 0.028 | bafetinib -0.073 | [2] 0.078 | nilotinib -0.051 | [3] -0.024 | dasatinib -0.071 | [4] -0.043 | [5] 0.026 | quisinostat -0.019 | tipifarnib -0.035 | [6] -0.009 | [7] -0.019 | [8] -0.016

SULT1A1 (UniProt P50225)
inactive: lapatinib 0.023 | pictilisib -0.052 | crizotinib -0.074 | [1] -0.014 | duvelisib -0.009 | gandotinib -0.023 | tozasertib -0.002 | doramapimod -0.037 | bafetinib -0.025 | [2] 0.046 | nilotinib 0.029 | [3] -0.074 | dasatinib 0.009 | [4] -0.028 | [5] -0.007 | quisinostat -0.006 | tipifarnib -0.043 | [6] 0.047 | [7] 0.007 | [8] -0.021

SLC11A2 isoform 3 (UniProt P49281)
Sequence of UniProt P49281 (P49281 whole entry, looked up): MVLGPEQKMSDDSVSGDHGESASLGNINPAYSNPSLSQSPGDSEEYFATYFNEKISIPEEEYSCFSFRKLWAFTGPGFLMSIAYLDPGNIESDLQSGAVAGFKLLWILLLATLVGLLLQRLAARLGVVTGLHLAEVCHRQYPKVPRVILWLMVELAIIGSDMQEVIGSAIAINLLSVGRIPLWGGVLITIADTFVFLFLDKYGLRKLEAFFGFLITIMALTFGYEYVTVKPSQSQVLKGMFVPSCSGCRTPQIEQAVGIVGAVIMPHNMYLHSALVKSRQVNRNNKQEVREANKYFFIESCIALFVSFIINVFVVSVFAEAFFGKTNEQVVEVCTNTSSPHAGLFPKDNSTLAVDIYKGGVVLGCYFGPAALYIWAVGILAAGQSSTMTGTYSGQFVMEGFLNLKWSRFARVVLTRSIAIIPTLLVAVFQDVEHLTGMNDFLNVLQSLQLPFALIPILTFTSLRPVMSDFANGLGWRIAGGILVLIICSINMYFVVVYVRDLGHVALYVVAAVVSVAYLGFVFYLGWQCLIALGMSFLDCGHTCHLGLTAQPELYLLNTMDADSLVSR
inactive: lapatinib 0 | pictilisib -0.014 | crizotinib -0.004 | [1] -0.052 | duvelisib -0.025 | gandotinib 0.033 | tozasertib -0.08 | doramapimod -0.018 | bafetinib 0.035 | [2] 0.036 | nilotinib -0.099 | [3] -0.108 | dasatinib 0.07 | [4] 0.03 | [5] -0.048 | quisinostat -0.112 | tipifarnib -0.089 | [6] 0.055 | [7] -0.042 | [8] 0.111

TADA3 (UniProt O75528)
inactive: lapatinib -0.005 | pictilisib 0.009 | crizotinib 0.017 | [1] -0.09 | duvelisib -0.002 | gandotinib 0.143 | tozasertib 0.066 | doramapimod 0.006 | bafetinib -0.051 | [2] 0.087 | nilotinib -0.022 | [3] -0.036 | dasatinib -0.014 | [4] -0.023 | [5] 0.019 | quisinostat -0.037 | tipifarnib -0.035 | [6] 0.006 | [7] 0.024 | [8] -0.044

SOAT1 (UniProt P35610)
Sequence of UniProt P35610 (P35610 whole entry, looked up): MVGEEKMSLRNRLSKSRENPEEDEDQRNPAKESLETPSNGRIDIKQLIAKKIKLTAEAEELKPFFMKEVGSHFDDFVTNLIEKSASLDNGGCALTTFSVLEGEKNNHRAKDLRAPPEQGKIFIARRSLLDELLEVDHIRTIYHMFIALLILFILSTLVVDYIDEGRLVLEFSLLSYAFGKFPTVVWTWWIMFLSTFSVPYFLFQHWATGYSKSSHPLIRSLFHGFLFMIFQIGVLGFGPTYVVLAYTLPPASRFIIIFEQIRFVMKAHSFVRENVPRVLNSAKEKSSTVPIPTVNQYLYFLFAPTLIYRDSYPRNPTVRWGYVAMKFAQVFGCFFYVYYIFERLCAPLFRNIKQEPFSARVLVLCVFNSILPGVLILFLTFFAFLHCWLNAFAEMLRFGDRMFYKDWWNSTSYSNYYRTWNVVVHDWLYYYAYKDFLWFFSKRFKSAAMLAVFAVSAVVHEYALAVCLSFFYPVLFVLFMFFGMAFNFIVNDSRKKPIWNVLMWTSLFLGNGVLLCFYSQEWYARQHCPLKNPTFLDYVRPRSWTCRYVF
active: nilotinib 0.313
inactive: lapatinib 0.027 | pictilisib -0.004 | crizotinib -0.022 | [1] -0.079 | duvelisib -0.016 | gandotinib 0.005 | tozasertib 0.009 | doramapimod 0.157 | bafetinib 0.029 | [2] 0.141 | [3] -0.019 | dasatinib 0.071 | [4] -0.065 | [5] -0.022 | quisinostat -0.12 | tipifarnib 0.072 | [6] -0.042 | [7] 0.045 | [8] -0.013

SLC38A1 (UniProt Q9H2H9)
Sequence of UniProt Q9H2H9 (Q9H2H9 whole entry, looked up): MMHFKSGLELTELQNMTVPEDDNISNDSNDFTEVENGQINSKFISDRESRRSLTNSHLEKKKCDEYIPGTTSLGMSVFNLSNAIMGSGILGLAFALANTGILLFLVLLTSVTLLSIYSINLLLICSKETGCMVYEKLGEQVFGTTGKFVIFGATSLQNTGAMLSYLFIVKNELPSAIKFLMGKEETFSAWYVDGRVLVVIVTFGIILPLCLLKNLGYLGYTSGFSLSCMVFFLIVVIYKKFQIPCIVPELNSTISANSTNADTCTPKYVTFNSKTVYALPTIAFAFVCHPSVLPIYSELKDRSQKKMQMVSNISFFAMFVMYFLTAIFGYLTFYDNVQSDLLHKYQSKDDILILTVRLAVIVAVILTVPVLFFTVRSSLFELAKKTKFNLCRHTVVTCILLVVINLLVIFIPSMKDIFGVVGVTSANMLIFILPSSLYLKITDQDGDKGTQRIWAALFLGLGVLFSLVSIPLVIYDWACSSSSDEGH
inactive: lapatinib -0.008 | pictilisib -0.01 | crizotinib -0.064 | [1] -0.218 | duvelisib 0.048 | gandotinib 0.096 | tozasertib 0.026 | doramapimod -0.009 | bafetinib 0.003 | [2] 0.095 | nilotinib -0.001 | [3] 0.007 | dasatinib 0.001 | [4] -0.002 | [5] -0.041 | quisinostat -0.123 | tipifarnib -0.032 | [6] -0.015 | [7] 0.001 | [8] -0.024

TANGO6 (UniProt Q9C0B7)
Sequence of UniProt Q9C0B7 (Q9C0B7 whole entry, looked up): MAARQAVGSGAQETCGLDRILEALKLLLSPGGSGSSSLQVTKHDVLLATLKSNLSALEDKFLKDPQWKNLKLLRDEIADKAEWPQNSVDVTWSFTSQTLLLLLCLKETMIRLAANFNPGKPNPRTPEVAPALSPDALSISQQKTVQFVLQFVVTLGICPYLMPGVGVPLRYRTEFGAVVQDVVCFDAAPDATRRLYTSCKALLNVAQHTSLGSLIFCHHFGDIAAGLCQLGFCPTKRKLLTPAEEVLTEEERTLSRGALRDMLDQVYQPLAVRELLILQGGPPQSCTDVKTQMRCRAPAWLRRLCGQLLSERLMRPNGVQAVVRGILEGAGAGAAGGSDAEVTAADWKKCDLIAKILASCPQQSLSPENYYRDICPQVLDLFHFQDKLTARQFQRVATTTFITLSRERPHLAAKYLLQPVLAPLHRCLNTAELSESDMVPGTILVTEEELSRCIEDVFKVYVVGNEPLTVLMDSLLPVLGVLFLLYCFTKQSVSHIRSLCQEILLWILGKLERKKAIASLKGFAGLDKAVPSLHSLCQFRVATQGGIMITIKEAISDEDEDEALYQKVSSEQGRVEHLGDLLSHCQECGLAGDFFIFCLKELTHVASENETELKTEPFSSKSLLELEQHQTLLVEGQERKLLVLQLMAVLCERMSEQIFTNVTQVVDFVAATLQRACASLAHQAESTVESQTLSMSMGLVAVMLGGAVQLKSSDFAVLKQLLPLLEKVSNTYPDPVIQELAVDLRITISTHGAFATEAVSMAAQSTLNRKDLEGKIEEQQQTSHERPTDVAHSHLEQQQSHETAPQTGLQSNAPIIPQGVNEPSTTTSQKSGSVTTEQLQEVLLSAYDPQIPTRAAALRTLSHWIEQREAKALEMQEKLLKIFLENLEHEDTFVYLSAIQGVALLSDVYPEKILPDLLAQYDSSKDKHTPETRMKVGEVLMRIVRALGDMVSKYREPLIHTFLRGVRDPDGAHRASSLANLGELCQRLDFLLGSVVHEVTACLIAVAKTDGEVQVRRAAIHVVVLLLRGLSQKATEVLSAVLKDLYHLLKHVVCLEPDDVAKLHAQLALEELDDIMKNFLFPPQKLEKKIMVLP
inactive: lapatinib -0.054 | pictilisib -0.002 | crizotinib -0.065 | [1] -0.102 | duvelisib 0.005 | gandotinib 0.037 | tozasertib -0.023 | doramapimod 0.014 | bafetinib -0.064 | [2] 0.115 | nilotinib 0.042 | [3] -0.056 | dasatinib -0.006 | [4] 0.019 | [5] 0.025 | quisinostat -0.056 | tipifarnib 0.044 | [6] 0.046 | [7] -0.037 | [8] -0.001

SPR (UniProt P35270)
Sequence of UniProt P35270 (P35270 whole entry, looked up): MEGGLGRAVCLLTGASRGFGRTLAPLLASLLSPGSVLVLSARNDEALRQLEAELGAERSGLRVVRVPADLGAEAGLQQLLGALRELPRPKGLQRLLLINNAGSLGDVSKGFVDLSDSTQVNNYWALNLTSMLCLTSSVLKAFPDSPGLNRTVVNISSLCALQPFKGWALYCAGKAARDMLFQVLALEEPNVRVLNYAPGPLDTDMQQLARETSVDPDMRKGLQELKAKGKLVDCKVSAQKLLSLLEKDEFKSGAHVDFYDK
active: pictilisib 0.472 | gandotinib 0.467
inactive: lapatinib -0.015 | crizotinib 0.276 | [1] -0.029 | duvelisib -0.059 | tozasertib 0.025 | doramapimod -0.06 | bafetinib -0.09 | [2] -0.117 | nilotinib -0.063 | [3] 0.01 | dasatinib 0.201 | [4] 0.012 | [5] 0.075 | quisinostat 0.077 | tipifarnib 0.035 | [6] 0.01 | [7] 0.02 | [8] 0.009

SH3GL1 (UniProt Q99961)
inactive: lapatinib 0.013 | pictilisib 0.005 | crizotinib -0.017 | [1] 0.028 | duvelisib 0.023 | gandotinib 0.009 | tozasertib 0.013 | doramapimod 0.025 | bafetinib -0.001 | [2] -0.063 | nilotinib -0.01 | [3] 0.029 | dasatinib -0.024 | [4] 0.01 | [5] -0.009 | quisinostat -0.046 | tipifarnib 0.015 | [6] 0.004 | [7] 0.006 | [8] 0.033
